{"source": "PubChem BioAssay AID463173", "about": "(ICCB-Longwood Screening Facility, Harvard Medical School, 2010)", "note": "In all, about 52,000 compounds went through this assay and about 1,700 (3.3%) were called active. Rule as the data show it: active = survival mostly below about 52% (no sharp cut-off); inactive = mostly above about 56%. The sample as a whole holds a higher share of actives than the screen did.", "data": [{"system": "Wild type", "experiment": "S. aureus survival, RN4220 and DeltatarO strains – OD600, teichoic acid synthesis inhibitors, primary screen (AID 463173)", "details": "S. aureus RN4220 wild type/DeltatarO growth, OD600, 18 h, hits give low values, screened at 18.75 µg/mL (by protocol)", "values": [{"smiles": "O=C(NC1CCCC1)C(c1ccccc1)N(C(=O)c1ccco1)C1CCCC1", "note": "(stereo not drawn)", "survival": "88% (inactive)"}, {"smiles": "COC(=O)c1ccccc1NC(=O)c1ccc(COc2cc(C)cc(C)c2)o1", "survival": "59% (inactive)"}, {"smiles": "CSc1nc2sc3c(c2c(=O)n1-c1ccc(C)cc1)CCCC3", "survival": "51% (inactive)"}, {"smiles": "COc1ccccc1C1c2c(-c3ccc(Cl)cc3)n[nH]c2C(=O)N1c1ccc(C)cc1", "note": "(stereo not drawn)", "survival": "85% (inactive)"}, {"smiles": "CCOc1ccc(Cn2c(CNS(=O)(=O)c3ccc(CC)cc3)nc3cccnc32)cc1", "survival": "69% (inactive)"}, {"smiles": "COc1ccccc1CNC(=O)CCC1N=C2c3ccccc3N=C(SCc3ccc(Cl)cc3)N2C1=O", "note": "(stereo not drawn)", "survival": "0% (active)"}, {"smiles": "O=C(Nc1ccccc1)C1CCCN1C1CCCCC1", "note": "(stereo not drawn)", "survival": "108% (inactive)"}, {"smiles": "Cc1ccc(-n2nc(C)c3nc(CCC(=O)Nc4cccc(F)c4)c(=O)n(C)c32)cc1", "survival": "-6% (active)"}, {"smiles": "CSc1cccc(Nc2cc(C(=O)NCCc3ccc(Cl)cc3)c3ccccc3n2)c1", "survival": "120% (inactive)"}, {"smiles": "Cc1ccc(C)c(Cn2c(=O)n(-c3ccc(Cl)cc3)c(=O)c3c(C)c(C)sc32)c1", "survival": "73% (inactive)"}, {"smiles": "O=C(CCC(=O)N1CCOc2ccccc21)NCc1cccs1", "survival": "83% (inactive)"}, {"smiles": "CC(=O)c1ccc(N2CCN(C(=O)C3CCN(S(=O)(=O)c4c(C)noc4/C=C/c4ccc(C)cc4)CC3)CC2)cc1", "survival": "127% (inactive)"}, {"smiles": "CCCCn1c2ccc(F)cc2c2nnc(SCCN3CCCCC3)nc21", "survival": "139% (inactive)"}, {"smiles": "O=S(=O)(c1ccc(Br)cc1)c1nnn2c1nc(NCc1ccc3c(c1)OCO3)c1sccc12", "survival": "90% (inactive)"}, {"smiles": "CC(C)(C)OC(=O)N1CCC(c2c(C(=O)NC3CCN(Cc4ccccc4)CC3)cnn2-c2ccc(F)cc2F)CC1", "survival": "-4% (active)"}, {"smiles": "Cc1ccc2nc(-c3ccc(Cl)c(NC(=O)c4ccc(Br)o4)c3)oc2c1", "survival": "69% (inactive)"}, {"smiles": "Cc1cccc(-c2nc3c4ccccc4n(Cc4cccc(Cl)c4)c(=O)n3n2)c1", "survival": "113% (inactive)"}, {"smiles": "CC(C)(C)OC(=O)N1CCC(c2c(C(=O)NCCc3ccccc3)cnn2-c2ccc(F)cc2)CC1", "survival": "78% (inactive)"}, {"smiles": "COc1ccc(Nc2cc(C(=O)NCc3ccccc3)c3ccccc3n2)cc1", "survival": "112% (inactive)"}, {"smiles": "CCOc1ccc(NC(=O)c2c(NC(=O)Cc3ccccc3)sc3c2CCCC3)cc1", "survival": "69% (inactive)"}, {"smiles": "Cc1oc(-c2ccc(Cl)cc2)nc1CN1CCCC(C(=O)NCc2ccccc2)C1", "note": "(stereo not drawn)", "survival": "88% (inactive)"}, {"smiles": "O=C1NC(=O)C(Nc2cccc3ccccc23)S1", "note": "(stereo not drawn)", "survival": "104% (inactive)"}, {"smiles": "CCc1nn2c(=O)c(S(=O)(=O)Nc3ccc(Br)cc3F)c(C)nc2s1", "survival": "61% (inactive)"}, {"smiles": "Oc1c(C(c2ccc(Cl)cc2)N2CCC3(CC2)OCCO3)sc2nc(-c3ccco3)nn12", "note": "(stereo not drawn)", "survival": "0% (active)"}, {"smiles": "COc1ccc(NC(=O)CN2C(=O)c3cccnc3Sc3ccccc32)cc1OC", "survival": "81% (inactive)"}, {"smiles": "CCCCOC(=O)CSc1ncnc2sc3c(c12)CCC(C)C3", "note": "(stereo not drawn)", "survival": "15% (active)"}, {"smiles": "CCCCn1c(CCCNC(=O)c2cccc(C)c2)nc2ccccc21", "survival": "73% (inactive)"}, {"smiles": "CCOC(=O)C1CCN(c2ncnc3c2nnn3C)CC1", "survival": "10% (active)"}, {"smiles": "CCCCSc1nnc2n(-c3cccc(C)c3)c(=O)c3c4c(sc3n12)CCCC4", "survival": "-1% (active)"}, {"smiles": "Cc1ccc(CNC(=O)c2cnn3c(C)c(Cc4c(F)cccc4Cl)c(C)nc23)cc1", "survival": "65% (inactive)"}, {"smiles": "CCCN(CCC)CC(O)Cn1cc(/C=C/C(=O)c2ccc(OCC)cc2)c2ccccc21", "note": "(stereo not drawn)", "survival": "23% (active)"}, {"smiles": "Cc1ccc2cccc(NC(=O)C(C)Oc3ccc(C)c(C)c3)c2n1", "note": "(stereo not drawn)", "survival": "83% (inactive)"}, {"smiles": "Cc1nc(-c2ccccc2)sc1CCNS(=O)(=O)c1ccccc1", "survival": "69% (inactive)"}, {"smiles": "CCOc1ccc(-n2c(-c3ccc(OC)cc3)cc3c2CC(C)(C)CC3=O)cc1", "survival": "41% (inactive)"}, {"smiles": "CCOCCc1nnc(NC(=O)C(=O)c2cc(C)n(-c3ccc(C)cc3C)c2C)s1", "survival": "85% (inactive)"}, {"smiles": "O=C(NC1CC(=O)N(c2ccc(Cl)cc2)C1)c1ccc(S(=O)(=O)N2CCOCC2)cc1", "note": "(stereo not drawn)", "survival": "91% (inactive)"}, {"smiles": "O=c1cc(-c2ccc(F)cc2)nc(SCc2nc(-c3ccccc3Cl)no2)[nH]1", "survival": "121% (inactive)"}, {"smiles": "CCc1ccc(C(=O)CC2(O)C(=O)N(CCc3ccccc3)c3ccc(Br)cc32)cc1", "note": "(stereo not drawn)", "survival": "36% (inactive)"}, {"smiles": "CC1CCN(c2nc3c(-c4cccc(Br)c4)nnn3c3ccccc23)CC1", "survival": "85% (inactive)"}, {"smiles": "CCc1ccc(S(=O)(=O)Nc2cc3c(cc2N2CCOCC2)n(C)c(=O)c(=O)n3C)cc1", "survival": "1% (active)"}, {"smiles": "COc1cccc(C2CC(=O)Nc3c2ccc(C)c3C)c1OC", "note": "(stereo not drawn)", "survival": "87% (inactive)"}, {"smiles": "Cc1nc2c(c(C)nn2-c2ccccc2)c(C)c1CCC(=O)Nc1ccccc1", "survival": "87% (inactive)"}, {"smiles": "CN(CCO)Cc1ccc2c(c1)OCO2", "survival": "121% (inactive)"}, {"smiles": "Cc1nn(CCC(=O)NCc2ccc(N(C)C)cc2)c(=O)c2nn(-c3ccccc3)c(C)c12", "survival": "87% (inactive)"}, {"smiles": "Cc1ccc2nc(/C(C#N)=C/c3ccc(-c4ccc(F)cc4F)o3)[nH]c2c1", "survival": "26% (inactive)"}, {"smiles": "Cc1ccc(C(=O)CSc2nc3cc(C(=O)NC4CCCC4)ccc3c(=O)n2CC2CCCO2)c(C)c1", "note": "(stereo not drawn)", "survival": "63% (inactive)"}, {"smiles": "COc1ccc(NC(=O)c2cn(-c3ccccc3)nc2-c2ccc(C)cc2)cc1", "survival": "93% (inactive)"}, {"smiles": "COc1ccc2nc(N(Cc3cccnc3)C(=O)c3ccco3)sc2c1", "survival": "70% (inactive)"}, {"smiles": "CCc1ccc(NC(=O)C2CCN(c3nc(-c4ccc(OC)cc4)no3)CC2)cc1", "survival": "66% (inactive)"}, {"smiles": "O=C(NCc1ccccc1)C(=O)NCC(c1cccnc1)N1CCN(c2ccccc2)CC1", "note": "(stereo not drawn)", "survival": "82% (inactive)"}, {"smiles": "Cc1nc2nc(SCC(=O)NCc3ccccc3Cl)nn2c(C)c1Cc1ccccc1", "survival": "68% (inactive)"}, {"smiles": "CCOc1cc(C(=O)N2CCC(c3ccncc3)CC2)cc(OCC)c1OCC", "survival": "-1% (active)"}, {"smiles": "COc1cccc(N2CC(NC(=O)CCCc3ccccc3)CC2=O)c1", "note": "(stereo not drawn)", "survival": "88% (inactive)"}, {"smiles": "COc1ccc(OCC(=O)OCc2cc(=O)n3cc(C)sc3n2)cc1", "survival": "1% (active)"}, {"smiles": "Cc1csc2nc(-c3cccc(NC(=O)c4c(F)cccc4F)c3)cn12", "survival": "121% (inactive)"}, {"smiles": "Fc1ccc(-n2ncc3c(NC4CCCCCC4)ncnc32)cc1", "survival": "76% (inactive)"}, {"smiles": "CCOC(=O)c1ccc2oc(=O)n(Cc3ccccc3)c2c1", "survival": "68% (inactive)"}, {"smiles": "Cc1cccc(C(=O)n2nc(-c3cccnc3)nc2NCc2ccccc2)c1", "survival": "106% (inactive)"}, {"smiles": "O=C(Cn1c(SCc2ccc(F)cc2)nc2cccnc21)Nc1ccccc1F", "survival": "75% (inactive)"}, {"smiles": "COc1ccccc1NC(=O)c1cn(-c2ccccc2)nc1-c1ccccc1", "survival": "81% (inactive)"}, {"smiles": "Fc1ccc(-c2nc(Nc3cccc(C(F)(F)F)c3)nc3c2COc2ccccc2-3)cc1", "survival": "56% (inactive)"}, {"smiles": "COc1ccc(NC(=O)c2ccco2)cc1NC(=O)c1cc(Cl)ccc1OC", "survival": "65% (inactive)"}, {"smiles": "Cc1cc(C)cc(OC(C)C(=O)Nc2nonc2-c2ccc(Br)cc2)c1", "note": "(stereo not drawn)", "survival": "17% (active)"}, {"smiles": "COc1ccc(-c2cc(C(F)(F)F)nc(SCC(=O)N(C)Cc3ccccc3)n2)cc1OC", "survival": "45% (inactive)"}, {"smiles": "O=C(CSc1nc2c([nH]c3ccccc32)c(=O)n1-c1ccccc1)N1CCCc2ccccc21", "survival": "128% (inactive)"}, {"smiles": "Cc1ccccc1NCc1nc2ccccc2n1CCOc1ccccc1", "survival": "-20% (active)"}, {"smiles": "Cc1ccc(-n2ncc3c(NCCCc4ccccc4)ncnc32)cc1", "survival": "69% (inactive)"}, {"smiles": "CC1CCN(S(=O)(=O)c2ccc3c(c2)oc(=O)n3CC(=O)O)CC1", "survival": "-3% (active)"}, {"smiles": "COc1ccc(-c2cc(C(=O)Oc3cccc(C)c3C)c3ccccc3n2)cc1", "survival": "12% (active)"}, {"smiles": "CCC(C)S(=O)(=O)c1oc(-c2cccs2)nc1S(=O)(=O)c1ccccc1", "note": "(stereo not drawn)", "survival": "16% (inactive)"}, {"smiles": "COc1ccccc1CNC(=O)CCC1N=C2c3ccccc3N=C(SCc3cccc(Cl)c3)N2C1=O", "note": "(stereo not drawn)", "survival": "82% (inactive)"}, {"smiles": "COc1ccc(-c2nc3c4ccccc4n(CC(=O)N4CCN(c5ccccc5F)CC4)c(=O)n3n2)cc1", "survival": "91% (inactive)"}, {"smiles": "Cc1ccc2nc(-c3cccc(NC(=O)c4ccc(Br)o4)c3)oc2c1", "survival": "7% (active)"}, {"smiles": "COc1ccccc1N1CCN(C(=O)CCn2cnc3onc(-c4ccc(F)cc4)c3c2=O)CC1", "survival": "87% (inactive)"}, {"smiles": "Cc1ccc(Cl)cc1N(C)C(=O)c1cc2c(Cl)nc3ccccc3c2s1", "survival": "70% (inactive)"}, {"smiles": "Cc1cc(C)c(NC(=O)Cn2c(=O)n(CCC(=O)N3CCc4ccccc4C3)c(=O)c3ccccc32)c(C)c1", "survival": "83% (inactive)"}, {"smiles": "Cc1nn(-c2nc(-c3ccccc3)cc(C(F)(F)F)n2)c(C)c1Cl", "survival": "-3% (active)"}, {"smiles": "COc1ccc(CCNC(=O)CN2C(=O)COc3ccc(C)cc32)cc1OC", "survival": "71% (inactive)"}, {"smiles": "CCN1CCN(c2ncc3c(n2)CCN(Cc2ccc(Br)s2)C3)CC1", "survival": "60% (inactive)"}, {"smiles": "NC(=O)C1CCN(c2nc(C3CC3)nc3c2nnn3Cc2ccccc2Cl)CC1", "survival": "108% (inactive)"}, {"smiles": "Cc1ccc2nc(Cl)c3cc(C(=O)NC4CCCCCC4)sc3c2c1", "survival": "119% (inactive)"}, {"smiles": "COc1cccc(-n2c(SCC(=O)Nc3cc(C)ccc3C)nc3c(oc4ccccc43)c2=O)c1", "survival": "96% (inactive)"}, {"smiles": "c1ccc2sc(N3CCN(Cc4nnnn4C4CCCC4)CC3)nc2c1", "survival": "104% (inactive)"}, {"smiles": "COc1ccccc1C(=O)NC(=O)Nc1ccc(-c2cc(C(F)(F)F)nn2-c2ccccc2)cc1", "survival": "5% (active)"}, {"smiles": "COc1ccc(-n2c(SCC(=O)c3ccccc3)nc3c([nH]c4ccccc43)c2=O)cc1", "survival": "88% (inactive)"}, {"smiles": "O=C(c1cc2c(=O)oc3ccccc3c2s1)N1CCN(c2cccc(Cl)c2)CC1", "survival": "145% (inactive)"}, {"smiles": "Cn1c(=O)c2c(-c3ccccc3)n3c(c2n(C)c1=O)C(c1cccc([N+](=O)[O-])c1)Nc1ccccc1-3", "note": "(stereo not drawn)", "survival": "31% (inactive)"}, {"smiles": "Cc1ccc(C(=O)N2CCn3c4c(c5cc(C)ccc53)CCCC42)cc1", "note": "(stereo not drawn)", "survival": "-10% (active)"}, {"smiles": "COC(=O)c1c(NC(=O)CS(=O)(=O)c2ccc(C)cc2)sc2c1CCCC2", "survival": "-6% (active)"}, {"smiles": "COc1cccc(NC(=O)C2CC(=O)N(c3ccc(Br)cc3)C2)c1", "note": "(stereo not drawn)", "survival": "63% (inactive)"}, {"smiles": "CCOc1cc(C2CC(=O)Nc3cc4c(cc32)OCCO4)ccc1O", "note": "(stereo not drawn)", "survival": "78% (inactive)"}, {"smiles": "N#Cc1ccc(CSc2nnc(-c3ccc(Br)cc3)o2)cc1", "survival": "74% (inactive)"}, {"smiles": "COc1ccc(COC(=O)c2[nH]c3c(c2C)C(=O)CC(c2ccc(OC)c(OC)c2)C3)cc1", "note": "(stereo not drawn)", "survival": "92% (inactive)"}]}]}
